Results taken from PubChem BioAssay (NCI).
This is part of a sample that, as a whole, favours compounds with a hit. Of some 83,000 tested, about 20% had one in any assay.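 Cell lines were cultured in 96-well plates, exposed to a single compound concentration, and assessed for percent growth 48 hours later.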 Unmarked numbers belong to inactive results. The source made the active and inactive calls. Rule for the calls: active = growth percent below 10; inactive = the rest.

tested on: CAKI-1 renal; experiment: NCI-60 one-dose screen, 48 h (100 = growth as untreated, 0 = no growth, -100 = all killed); details: 10 µM unless noted

SMILES | growth
CC(C)(C)c1[nH]nc2c1C(c1cc3ccccc3[nH]c1=O)Nc1cc(C(=O)OCc3ccccc3)ccc1N2 (stereo not drawn) | 54.6%
COc1ccc2nc(-c3c(-c4ccccc4)nc4ncccn34)[nH]c2c1 | 103%
O=C1NC(=Nc2ccc(S(=O)(=O)Nc3nccs3)cc2)S/C1=C\c1coc2ccccc2c1=O | 103%
CC(C)=CCC[C@](C)(O)[C@H]1CC[C@]2(C)[C@@H]1CC[C@@H]1[C@@]3(C)C/C(=C/c4ccc(Br)cc4)C(=O)C(C)(C)[C@@H]3CC[C@]12C | 64.7%
O=c1c2sc3ncc(Br)cc3c2ncn1-c1cccc(Cl)c1 | 98.8%
O=Cc1nc2ccccc2[nH]1 | 93.2%
CCc1ccc(-c2ccc(Nc3ccccc3)nn2)cc1S(N)(=O)=O | 92.6%
COc1ccc(-c2nc3ccccn3c2-c2nc3ccc(Cl)cc3[nH]2)cc1 | 93.2%
Cn1cc(-c2nc(-c3c[nH]c4ncccc34)cs2)c2ccccc21 | 79.1%
COc1ccc2c(c1)C/C(=C\c1cc(-c3ccc4c(c3)OCO4)n[nH]1)C2=O | 90.3%
Nc1ccc(Br)cn1 | 113%
Cc1nn(-c2ccc(Br)cc2)c2nc3[nH]c(=O)[nH]c(=O)c3nc12 | 92.2%
Cn1cc(-c2csc(-c3cn(C(=O)OC(C)(C)C)c4ccccc34)n2)c2cccnc21 | 58.7%
CC(C)(C)c1ccc(OCCCCCCCN2CCNCC2)cc1 | 44.8%
Nc1ccc(Cl)cn1 | 90.5%
Cc1ccc(-c2nc([P+](c3ccccc3)(c3ccccc3)c3ccccc3)c(N3CCOCC3)o2)cc1 | 13.1%
c1ccc2[nH]c(-c3cc(-c4ccc5c(c4)OCO5)n[nH]3)nc2c1 | 55.1%
Nc1c(C(=O)Nc2cccc(Br)c2)sc2nc3c(cc12)C(=O)CCC3 | 64%
COc1cccc(NC(=O)c2sc3nc4c(cc3c2N)C(=O)CCC4)c1 | 55.2%

SMILES | growth
C=C(C)[C@@H]1CC[C@]2(C)[C@H](CC=C3[C@@H]4CC(C)(C)CC[C@]4(C=O)CC[C@]32C)[C@@]1(C)CCCN | 61.1%
CC(C)(C)c1cc(-n2c(-c3ccc(Cl)cc3)nc3cc(C(=O)Nc4ccc(Cl)cc4)ccc32)n[nH]1 | 32%
O=c1c(CNc2ccc(S(=O)(=O)Nc3nccs3)cc2)coc2ccccc12 | 98.5%
COc1cc(-c2cc(-c3nc4ccc(F)cc4[nH]3)[nH]n2)cc(OC)c1OC | 28.4%
O=C1C(Cl)=C(Nc2ccc(S(=O)(=O)c3ccc(NC4=C(Cl)C(=O)c5ccccc5C4=O)cc3)cc2)C(=O)c2ccccc21 | -21.3% (active)
Fc1ccc2nc(-c3cc(-c4ccc5c(c4)OCO5)n[nH]3)[nH]c2c1 | 41%
O=c1c(CNc2ccc(S(=O)(=O)Nc3ncccn3)cc2)coc2ccccc12 | 130%
COc1ccc(-c2cc(/C=C/C(=O)c3ccc(N)cc3)[nH]n2)cc1 | 38.7%
COC(=O)[C@]12CC[C@@H](C(=O)/C=C/c3cccnc3)[C@@H]1[C@H]1CC[C@@H]3[C@@]4(C)C/C(=C/c5cccnc5)C(=O)C(C)(C)[C@@H]4CC[C@@]3(C)[C@]1(C)CC2 | -78.7% (active)
NC1(N)C=CC2=C(C=C1)C1(N)C3=C(C=CC(N)(N)C=C3)N2C2(N)C3=C(C=CC(N)(N)C=C3)N1C1=C2C=CC(N)(N)C=C1 | 70.8%
CCCCC(=O)OC1CCCCC1C (stereo not drawn) | 94.9%
COc1ccc(/C=C/C(=O)NCCO)cc1 | 90.8%
COc1ccc2c(c1)C/C(=C\c1cc(-c3cc(OC)c(OC)c(OC)c3)n[nH]1)C2=O | 84.3%
COc1ccc(NC(=O)c2ccc3c(c2)nc(-c2cc4ccccc4[nH]c2=O)n3-c2cc(C(C)(C)C)[nH]n2)cc1 | 97.2%
COc1ccc2nc(-c3cc(-c4cc(OC)c(OC)c(OC)c4)n[nH]3)[nH]c2c1 | 26.8%
Nc1nc2c(c(=O)[nH]1)C(c1ccc3c(c1)OCO3)C=C(C(=O)O)N2 (stereo not drawn) | 97.1%
COc1ccc(-c2cc(/C=C/C(=O)c3ccc(OC)c(OC)c3)[nH]n2)cc1 | 62.8%
COc1cc2c(cc1OC)C(=O)/C(=C/c1cc(-c3ccc4c(c3)OCO4)n[nH]1)C2 | 56.4%
COc1cc(-c2cc(-c3nc4ccccc4[nH]3)[nH]n2)cc(OC)c1OC | 38.8%
